Hits are enriched below; roughly 1.8% of the tested compounds scored in any of these assays.
PERK inh – blocks human PERK kinase; inhibition, % at 5.6 µM; Q9NZJ5; AID 1416; CHO PERK-DD fusion, SEAP luminescence translation reporter; 0.17% of 220,000 active;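 active = inhibition above the mean inhibition of all tested compounds plus 3 SD, set separately per screening campaign, cut at about 2.9% in these data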;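 also: PERK kinase domain activated by AP20187 dimerizer at 100 nM; 0% = DMSO with dimerizer and 100% = rapamycin at 8.4 µM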
Target sequence (Q9NZJ5 whole entry, looked up, the tested form may be a part): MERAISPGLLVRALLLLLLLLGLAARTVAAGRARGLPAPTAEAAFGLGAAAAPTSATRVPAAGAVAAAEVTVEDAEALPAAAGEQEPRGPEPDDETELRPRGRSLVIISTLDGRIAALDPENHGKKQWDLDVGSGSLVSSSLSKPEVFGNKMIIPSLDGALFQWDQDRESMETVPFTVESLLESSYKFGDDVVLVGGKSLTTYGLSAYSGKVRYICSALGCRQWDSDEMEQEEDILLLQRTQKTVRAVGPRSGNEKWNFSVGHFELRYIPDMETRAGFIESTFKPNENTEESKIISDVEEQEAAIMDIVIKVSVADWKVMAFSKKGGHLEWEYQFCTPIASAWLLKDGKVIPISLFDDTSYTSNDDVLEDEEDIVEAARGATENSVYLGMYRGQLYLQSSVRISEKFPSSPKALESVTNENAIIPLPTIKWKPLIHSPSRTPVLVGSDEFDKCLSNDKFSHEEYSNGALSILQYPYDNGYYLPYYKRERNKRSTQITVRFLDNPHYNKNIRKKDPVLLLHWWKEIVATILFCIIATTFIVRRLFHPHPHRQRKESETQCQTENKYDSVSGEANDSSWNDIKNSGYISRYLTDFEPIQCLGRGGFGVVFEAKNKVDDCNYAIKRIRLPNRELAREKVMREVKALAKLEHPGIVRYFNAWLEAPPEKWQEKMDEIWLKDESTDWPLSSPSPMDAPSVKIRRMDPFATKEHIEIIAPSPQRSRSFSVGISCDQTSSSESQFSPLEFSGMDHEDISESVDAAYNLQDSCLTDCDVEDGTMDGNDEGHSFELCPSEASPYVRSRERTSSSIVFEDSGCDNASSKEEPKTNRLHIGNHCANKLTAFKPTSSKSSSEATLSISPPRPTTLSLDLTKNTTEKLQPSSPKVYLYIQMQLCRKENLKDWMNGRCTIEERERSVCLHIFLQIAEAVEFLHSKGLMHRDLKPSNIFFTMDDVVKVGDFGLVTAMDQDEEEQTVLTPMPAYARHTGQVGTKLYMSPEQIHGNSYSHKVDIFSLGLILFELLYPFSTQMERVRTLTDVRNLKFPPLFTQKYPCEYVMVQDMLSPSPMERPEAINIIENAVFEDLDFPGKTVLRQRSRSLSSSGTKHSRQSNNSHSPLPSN
EP2 modulator – EP2 receptor (human) modulation; P43116; EP2-expressing cells, cAMP HTRF FRET, PGE2 co-stimulation; induction, % at 25 µM; 0.83% of 260,000 active; AID 940;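 active = compounds whose cAMP rise, as percent of the full-agonist control response, exceeds 60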;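 also: rat C6 glioma line stably carrying human EP2 under a CMV promoter; the protocol text gives 20 µM as final concentration; 100% = response of wells given 1 µM PGE2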
eIF4E-4G inh – inhibitors of eIF4E and eIF4G interaction in translation initiation. P63073+Q04637. TR-FRET eIF4E-eIF4GI(517-606) binding, 2 h. inhibition, % at 21.7 µM. 0.37% of 220,000 active. AID 782;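 active = inhibition above about 30%, limit read from the data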;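 also: 0% = full FRET control wells and 100% = background wells lacking eIF4GI fragment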
EP2 antag – EP2 receptor (human) inhibition. inhibition, % at 25 µM. C6 glioma cells expressing human EP2, cAMP TR-FRET; cells stimulated with saturating PGE2. AID 1422. P43116. 0.52% of 260,000 active;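 active = percent inhibition above 40 after rounding to a whole number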;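 also: rat C6 glioma host cells with rolipram phosphodiesterase inhibitor present; the protocol text gives 20 µM as final concentration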
* marks the source's active call; other numbers are inactive results; nt = no result shown; ! = not active in a repeat.

SMILES | PERK inh | EP2 modulator | eIF4E-4G inh | EP2 antag
CCCCCCSc1nc2c(c(=O)[nH]c(=O)n2C)n1C | 0.8 | 64.2* | -1.8 | 10.3
COc1ccccc1NC(=O)c1sc(NC(=O)Cc2ccccc2)c(C#N)c1C | nt | 15.1 | nt | 10.0
CCN(CC)C(=O)c1sc2[nH]c(=S)n(-c3ccccc3)c(=O)c2c1C | 0.7 | 60.7* | 0.8 | 9.8
O=C(CNC(=O)c1cccs1)NCC(=O)OCc1ccc(Cl)c(Cl)c1 | nt | -73.1 | nt | 10.6
O=C(O)c1ccc(N2C(=O)/C(=C/c3ccc(-c4ccc([N+](=O)[O-])cc4)o3)C=C2c2ccccc2)cc1 | 0.2 | -16.6 | 76.4* | 7.1
COC(=O)Cn1ncc2c3sc(C)cc3n(Cc3cccc(OC)c3)c2c1=O | nt | 45.7 | nt | nt
COc1cc(S(=O)(=O)N(Cc2ccc(C)cc2)Cc2ccco2)ccc1-n1cnnn1 | -0.4 | 26.3 | -6.2 | 2.2
O=C(Cn1nc(C(F)(F)F)c2c1CCC2)NCCc1ccccc1 | nt | -7.3 | nt | 12.1
CCn1c(=O)oc2cc(S(=O)(=O)NC3(c4ccc(Cl)cc4)CCC3)ccc21 | nt | -79.0 | nt | 3.3
COc1ccc(CCNC(=O)C2CCN(c3nc4ccccc4n3C)CC2)cc1 | nt | -9.6 | nt | 5.9
C/C(=N\Nc1cc(C(F)(F)F)ccc1Cl)c1ccccc1O | 0.7 | 64.7* | -0.5 | 5.3
COc1ccc(OC)c(C(=O)CSc2nnc(-c3cccs3)n2C)c1 | 0.3 | 6.3 | -2.8 | -0.4
CC[n+]1c(C)sc2cc(C)c(C)cc21 | nt | 3.1 | nt | 9.2
O=[N+]([O-])c1ccc(C2=Nn3c(nnc3-c3ccc(Cl)cc3)SC2)o1 | nt | -31.3 | nt | 73.3*
CN(C)CCCN(Cc1ccco1)Cc1cccn1-c1ccccn1 | nt | 8.8 | nt | 1.5
COc1ccccc1NC(=O)c1sc(NC(=O)COc2ccccc2)c(C#N)c1C | nt | 65.6* | nt | 12.6
Cc1ccc2cc(C(c3nnnn3Cc3ccccc3)N3CCCC(C)C3)c(=O)[nH]c2c1 (centres undefined) | nt | -11.2 | nt | 11.5
CC(C)[C@H]1CN(Cc2ccco2)CCN1C(=O)CCn1cnc2ccccc21 | nt | -37.6 | nt | nt
COc1cc2sc(NC(=O)c3ncoc3-c3cccs3)nc2cc1Cl | nt | -27.4 | nt | nt
Cc1ccc(Oc2nc3ccccc3n3cccc23)cc1 | 0.9 | 59.6 | 1.0 | 9.1
CC1(c2ccc([N+](=O)[O-])cc2)CC(C)(C)N(C(=O)c2ccccc2)c2ccccc21 (centres undefined) | 0.3 | -3.3 | 16.7 | 1.2
COc1cccc2c1C(=O)c1c(O)c3c(c(O)c1C2=O)C[C@](O)(C(=O)CO)C[C@@H]3O[C@@H]1C[C@H](N)[C@@H](O)[C@H](C)O1 | nt | 30.6 | nt | 40.2*
O=c1cc(-c2ccc(Br)cc2)[nH][nH]1 | 2.9* | 16.2 | -1.9 | 6.1
O=C(Nc1ccccc1Oc1ccccc1)C1CCCC1 | -0.2 | 60.7* | 3.5 | 6.6
CCN(CC)C(=O)Cn1nc(C)n2c(cc3sc(C)cc32)c1=O | nt | -9.7 | nt | nt
SMILES | PERK inh | EP2 modulator | eIF4E-4G inh | EP2 antag
O=c1cc(-c2ccc(F)cc2)[nH][nH]1 | 0.9 | 4.7 | -0.7 | 11.6
Cc1ccc(NC(=S)Nc2cccc(-c3n[nH]c(=S)o3)c2)cc1 | 0.7 | -24.2 | -1.2 | 41.7*
O=C(CSc1nnc(-c2ccncc2)n1Cc1ccco1)c1ccc(Cl)cc1 | -0.7 | 5.5 | 1.9 | 7.3
O=C(NC1CC1)c1cc2c(s1)-c1ccccc1OC2 | -0.8 | 2.8 | 0.5 | 13.4
CN(C)S(=O)(=O)Nc1ccccn1 | 1.8 | 13.1 | 54.9* | 10.1
CCOC(=O)c1c(NC(=O)CSc2nnc(C)s2)sc2c1CCCCC2 | -0.1 | 43.0 | 15.4 | 6.0
CCOC(=O)CNC(=O)CSc1nnc2c3c4c(sc3nc(CC)n12)CC(C)CC4 (centres undefined) | nt | -67.5 | nt | 17.7
Cc1c[nH]c(=O)c([N+](=O)[O-])c1 | 3.8* | 17.4 | -0.2 | 7.5
CCN(c1ccccc1)S(=O)(=O)c1ccc(Cl)c(NC(=O)Nc2ccc(Cl)cc2C#N)c1 | -0.5 | 60.6* | 21.7 | 2.9
CCc1[nH]nc2c1C1(C(=O)N(CC)c3ccccc31)C(C#N)=C(N)O2 (centres undefined) | nt | -12.3 | nt | 8.6
COc1ccc(-c2nn(C)c3sc(C(=O)NCc4ccco4)cc23)cc1OC | -0.1 | 4.0 | -7.7 | 11.5
c1ccc(-c2nc(-c3ccncc3)n[nH]2)nc1 | -0.2 | 9.3 | 54.5* | 11.6
Cc1cc(C(C)(C)C)oc1C(=O)NCCCNC(=O)c1oc(C(C)(C)C)cc1C | 0.3 | 60.6*! | 3.1 | 7.2
O=C1C=CC(=O)C(C2=C3C(=O)N(CCc4ccccc4)CC(=O)N3CCC2)=C1 | 0.2 | -53.4 | -1.2 | 89.9*
O=C(O)C1C2CCC3(CN(CCc4ccccc4)C(=O)C13)O2 (centres undefined) | nt | 1.4 | nt | 5.9
CCOCCn1c(SCCCc2ccccc2)nc2c1c(=O)[nH]c(=O)n2C | -1.1 | 62.2* | -4.4 | 16.6
Nc1ccc(-c2nc3ccc(-c4nc5ccccc5o4)cc3[nH]2)cc1 | -0.8 | -36.6 | 5.6 | 73.0*
COc1ccc2c(c1)c1ccc3c(c1n2C)C(=O)C=CC3=O | 0.1 | -36.3 | 3.1 | 62.5*
CCCC(c1nnnn1Cc1ccc(F)cc1)N(Cc1cc2cccc(C)c2[nH]c1=O)C1CCCC1 (centres undefined) | nt | 20.1 | nt | 23.9
Cc1ccc(NC(=O)c2ccc(Cl)c(N3C(=O)C=CC3=O)c2)cc1 | 2.4 | -38.1 | 15.2 | 125.3*
Cc1ccc(C(=O)c2c(C)oc3c2C(=O)C(=O)c2ccccc2-3)cc1 | -0.3 | -47.7 | 2.8 | 55.5*
Cc1cc(C)cc(N(C(=O)c2cnccn2)C(C(=O)NC2CCCC2)c2cccs2)c1 (centres undefined) | nt | 6.6 | nt | 7.5
CN(C)S(=O)(=O)c1ccc(-c2csc(N/N=C/c3ccco3)n2)cc1 | -1.9 | -51.2 | 0.5 | 47.0*
CSc1nc(C)cc(Nc2ccc(O)c(CN3CCOCC3)c2)n1 | nt | 5.9 | nt | 44.1*
CCN=C1S/C(=C\c2cc(OCC)c(O)cc2Br)C(=O)N1CC | 0.9 | 48.7 | 1.4 | 10.6
SMILES | PERK inh | EP2 modulator | eIF4E-4G inh | EP2 antag
CC(C)=CCNc1ncnc2c1c(C#N)cn2[C@H]1O[C@H](CO)[C@@H](O)[C@@H]1O | nt | 3.5 | nt | 38.0
Cc1ccc2nc(-c3ccc(NS(C)(=O)=O)cc3)cc(-c3ccccc3)c2c1 | 0.5 | 45.7 | 4.4 | 6.6
CN(C)CCCN1c2ccc3ccccc3c2Sc2cccc(Cl)c21 | nt | -19.7 | nt | 49.0*
CCNCC(O)COCC(O)CNCC (centres undefined) | 1.5 | 19.3 | 46.0* | 4.5
CC(C)(C)N1CCC1CN (centres undefined) | 4.5* | 0.3 | 0.3 | 6.0
Cc1cc(OC2CCCCC2)nc(NCc2ccccc2)n1 | 0.2 | 66.0* | -9.8 | 6.8
NC(=O)CSc1nnc2n(Cc3ccccc3F)c3ccccc3n12 | nt | -51.3 | nt | 9.7

Screening data: PubChem, several laboratories
